{"source": "the OligoGym collection", "data": [{"target": "YIPF6", "assay": "pooled miR-30 sensor sort-seq; sequence = guide strand", "settings": "shRNA", "values": [{"sequence": "TAGGAATGGTGATTTCTCCTTC", "sensor-assay potency score (higher = more potent)": 0.33}, {"sequence": "TCACTATCTGCAGAGTCTCTTT", "sensor-assay potency score (higher = more potent)": -0.696}, {"sequence": "TCTCTTTGCAGCATTAATGCGA", "sensor-assay potency score (higher = more potent)": -0.247}, {"sequence": "TTGTGAGATGGATATATCTGAA", "sensor-assay potency score (higher = more potent)": -0.839}, {"sequence": "TTACAGGTCCTGGATCAGCCAA", "sensor-assay potency score (higher = more potent)": -1.45}, {"sequence": "TAAACAGCTAGGGCTCTGCGGT", "sensor-assay potency score (higher = more potent)": -0.877}, {"sequence": "TTGAGGGTGATGGTAACTGCAC", "sensor-assay potency score (higher = more potent)": -0.917}, {"sequence": "TTTCACTATCTGCAGAGTCTCT", "sensor-assay potency score (higher = more potent)": -0.747}, {"sequence": "TTTGAGTTGAGGGTGATGGTAA", "sensor-assay potency score (higher = more potent)": -0.386}, {"sequence": "TTTTAGATCACGCATGATGGTA", "sensor-assay potency score (higher = more potent)": -0.619}, {"sequence": "TATCTGCAGAGTCTCTTTGCAG", "sensor-assay potency score (higher = more potent)": -1.39}, {"sequence": "TTTAGATCACGCATGATGGTAT", "sensor-assay potency score (higher = more potent)": 0.00293}]}, {"target": "YJEFN3", "assay": "pooled miR-30 sensor sort-seq; sequence = guide strand", "settings": "shRNA", "values": [{"sequence": "ATGGACAGCAGCTTGAGCGTGG", "sensor-assay potency score (higher = more potent)": 0.0409}, {"sequence": "TGTCCATCTTCTCGCACTGGGT", "sensor-assay potency score (higher = more potent)": -1.09}, {"sequence": "TCCATCTTCTCGCACTGGGTGG", "sensor-assay potency score (higher = more potent)": -1.52}, {"sequence": "ATAGGCTTCGTTAATGAGCTGC", "sensor-assay potency score (higher = more potent)": 0.277}, {"sequence": "TAGCATGACCGCACAGCTCCAC", "sensor-assay potency score (higher = more potent)": -0.593}, {"sequence": "ATGACCGCACAGCTCCACGAGC", "sensor-assay potency score (higher = more potent)": -1.82}, {"sequence": "TTAATGAGCTGCACCTCAGTGG", "sensor-assay potency score (higher = more potent)": 0.0127}, {"sequence": "TTCGTTAATGAGCTGCACCTCA", "sensor-assay potency score (higher = more potent)": -0.35}, {"sequence": "TTGAGCGTGGCCAGCGCGCGGG", "sensor-assay potency score (higher = more potent)": -0.949}, {"sequence": "ATGTCCATCTTCTCGCACTGGG", "sensor-assay potency score (higher = more potent)": -1.01}, {"sequence": "TCATCGGGCACGAACCTGCCGG", "sensor-assay potency score (higher = more potent)": -1.06}, {"sequence": "AATCGCTGCCGGTCTCTGCGTC", "sensor-assay potency score (higher = more potent)": -0.877}]}, {"target": "YPEL3", "assay": "pooled miR-30 sensor sort-seq; sequence = guide strand", "settings": "shRNA", "values": [{"sequence": "TTCAATGATGTACTTCCCCTCT", "sensor-assay potency score (higher = more potent)": -0.135}, {"sequence": "TTCCCCTCTTTGTACTTCTGGC", "sensor-assay potency score (higher = more potent)": -0.928}, {"sequence": "TTGTACTTCTGGCTGCTCTCAA", "sensor-assay potency score (higher = more potent)": 0.24}, {"sequence": "TATACCTCCGGTGACAATCATC", "sensor-assay potency score (higher = more potent)": -1.49}, {"sequence": "TTATGTACAAACGCTACAGAAC", "sensor-assay potency score (higher = more potent)": -1.18}, {"sequence": "TTGGAGATGAGGTCGTCGTGGT", "sensor-assay potency score (higher = more potent)": 0.122}, {"sequence": "TTGAGTTCAATGATGTACTTCC", "sensor-assay potency score (higher = more potent)": 0.797}, {"sequence": "ATATACAGGAGCTAGATCCGTC", "sensor-assay potency score (higher = more potent)": 0.357}, {"sequence": "ACAATCATCCAAGTAGGCCTGA", "sensor-assay potency score (higher = more potent)": 0.225}, {"sequence": "TTTGAAATCCGCACCATGGCGG", "sensor-assay potency score (higher = more potent)": -0.368}, {"sequence": "TCTTGCAGTTCTCGCAGTGGAT", "sensor-assay potency score (higher = more potent)": -1.02}, {"sequence": "TTCTCGCAGTGGATGTCGGCGA", "sensor-assay potency score (higher = more potent)": -0.367}]}]}
